Activity calls are given as the source filed them. The calls were made as follows: active = hit-call score of the fitted dose curve at least 0.9, where 1 is the maximum; inactive = score below 0.9.

Experiment [1] in a line: CEETOX_H295R_PROG: CeeTox H295R High-throughput Steroidogenesis Assay for Progesterone (PROG) (AID 2283442).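 As to AC50: human H295R adrenal cells primed with 10 µM forskolin before dosing.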 The following applies: actives raise or lower the signal. Summed up:
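Progesterone secreted by human H295R cells was measured by LC-MS/MS following 48 h chemical exposure at 0.1% DMSO, preceded by 48 h forskolin (10 uM) stimulation. Same-well MTT viability; cytotoxic concentrations diluted 10- or 100-fold and retested.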

Read-out in experiment [2]: Tumor necrosis factor receptor superfamily member 6 (Homo sapiens) (UniProt P25445)
In words: LTEA_HepaRG_FAS: Life Technologies and Expression Analysis (LTEA) Assay for Fas cell surface death receptor (FAS) using HepaRG (AID 2283447). The following applies: mRNA level, 48 h; actives raise or lower the signal. The essentials: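 Differentiated HepaRG cells in serum-free induction medium were exposed 48 h to 8 half-log concentrations up to 100 uM in 0.5% DMSO, in duplicate. FAS mRNA was measured by qRT-PCR normalised to ACTB, GAPDH and POLR2A; bidirectional fit versus DMSO.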

Read-out in experiment [3]: Fatty acid synthase (Homo sapiens) (UniProt P49327)
The experiment in a line: LTEA_HepaRG_FASN: Life Technologies and Expression Analysis (LTEA) Assay for Fatty Acid Synthase (FASN) using HepaRG (AID 2283448).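 As to AC50: differentiated human HepaRG liver cells in serum-free induction medium.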 The settings on record: mRNA level, 48 h; actives raise or lower the signal. Summed up:
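Cells were plated, cultured 48 h, switched to serum-free induction medium, then dosed in duplicate (max 100 uM, half-log dilutions, 0.5% DMSO) for 48 h. RNA was then isolated and FASN quantified by qRT-PCR.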

Read-out in experiment [4]: Cyclin D2 (CCND2), CCND2 (gene 894)
The experiment in a line: LTEA_HepaRG_CCND2: Life Technologies and Expression Analysis (LTEA) Assay for Cyclin D2 (CCND2) using HepaRG (AID 2283449).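 Also: CCND2 transcript measured by TaqMan qRT-PCR and normalised to three housekeeping genes.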 The following applies: mRNA level, 48 h; actives raise or lower the signal. Summed up: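 HepaRG, 48 h dosing, 8-pt half-log curve from 100 uM, 0.5% DMSO; duplicate wells. Readout: CCND2 transcript by microfluidic qRT-PCR, housekeeping-normalised; bidirectional fit vs DMSO baseline.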

Read-out in experiment [5]: Cyclin Dependent Kinase Inhibitor 1A (CDKN1A), CDKN1A (gene 1026)
The experiment in a line: LTEA_HepaRG_CDKN1A: Life Technologies and Expression Analysis (LTEA) Assay for Cyclin Dependent Kinase Inhibitor 1A (CDKN1A) using HepaRG (AID 2283450). The settings on record: mRNA level, 48 h; actives raise or lower the signal. Summed up:
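Expression quantified by Fluidigm qRT-PCR with ACTB, GAPDH and POLR2A normalization, fitted bidirectionally against 0.5% DMSO. Cells: HepaRG, plated 48 h then treated 48 h in serum-free induction medium, top concentration 100 uM with half-log dilutions.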

Read-out in experiment [6]: Cyclin D1 (CCND1), CCND1 (gene 595)
The experiment in a line: LTEA_HepaRG_CCND1: Life Technologies and Expression Analysis (LTEA) Assay for Cyclin D1 (CCND1) using HepaRG (AID 2283451). The following applies: mRNA level, 48 h; actives raise or lower the signal. The essentials:
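Expression of CCND1 was quantified by qRT-PCR on Fluidigm arrays using ACTB, GAPDH and POLR2A as reference genes. HepaRG cultures, plated 48 h beforehand, were dosed for 48 h at up to 100 uM (half-log, 8 points) in 0.5% DMSO.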

Read-out in experiment [7]: catalase (CAT), CAT (gene 847)
The experiment in a line: LTEA_HepaRG_CAT: Life Technologies and Expression Analysis (LTEA) Assay for catalase (CAT) using HepaRG (AID 2283452).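 As to AC50: TaqMan qRT-PCR signal normalized to ACTB GAPDH and POLR2A housekeeping genes.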 The settings on record: mRNA level, 48 h; actives raise or lower the signal. The essentials:
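HepaRG cells in serum-free induction medium, 0.5% DMSO vehicle, exposed 48 h in duplicate over 8 half-log concentrations from 100 uM. CAT mRNA measured by qRT-PCR, normalized to ACTB, GAPDH, POLR2A; bidirectional fit versus DMSO.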

Read-out in experiment [8]: flavin-containing dimethylaniline monooxygenases 3 (FMO3), FMO3 (gene 2328)
In words: LTEA_HepaRG_FMO3: Life Technologies and Expression Analysis (LTEA) Assay for flavin-containing dimethylaniline monooxygenases 3 (FMO3) using HepaRG (AID 2283453).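 As to AC50: differentiated human HepaRG liver cells in serum-free induction medium; FMO3 transcript by TaqMan qRT-PCR normalized to ACTB GAPDH and POLR2A.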 The settings on record: mRNA level, 48 h; actives raise or lower the signal. The essentials:
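FMO3 transcript quantified by TaqMan qRT-PCR against three housekeeping genes after 48 h chemical exposure of HepaRG cells. Eight-point half-log series, top 100 uM, 0.5% DMSO vehicle; phenobarbital 1mM induction control; up- or down-regulation fitted.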

Read-out in experiment [9]: Cytochrome P450 (CYP1A1), CYP1A1 (gene 1543)
The experiment in a line: LTEA_HepaRG_CYP1A1: Life Technologies and Expression Analysis (LTEA) Assay for Cytochrome P450 (CYP1A1) using HepaRG (AID 2283454). The settings on record: mRNA level, 48 h; actives raise or lower the signal. Summed up: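 CYP1A1 transcript levels measured by Fluidigm qRT-PCR against three housekeeping genes, 48 h after chemical dosing of human HepaRG cells (highest concentration 100 uM, half-log steps, 0.5% DMSO vehicle). Gain or loss of signal fitted relative to DMSO.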

Read-out in experiment [10]: CFLAR gene, CFLAR (gene 8837)
In words: LTEA_HepaRG_CFLAR: Life Technologies and Expression Analysis (LTEA) Assay for CFLAR gene using HepaRG (AID 2283455). The following applies: mRNA level, 48 h; actives raise or lower the signal. Summed up:
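qRT-PCR read-out (Fluidigm/TaqMan) of CFLAR mRNA, normalized to three housekeeping genes, in differentiated human HepaRG cells after 48 h chemical exposure; 8-point half-log series from 100 uM in 0.5% DMSO; bidirectional curve fitting versus DMSO.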

Fatty acid synthase (Homo sapiens), sequence (P49327 whole entry, looked up): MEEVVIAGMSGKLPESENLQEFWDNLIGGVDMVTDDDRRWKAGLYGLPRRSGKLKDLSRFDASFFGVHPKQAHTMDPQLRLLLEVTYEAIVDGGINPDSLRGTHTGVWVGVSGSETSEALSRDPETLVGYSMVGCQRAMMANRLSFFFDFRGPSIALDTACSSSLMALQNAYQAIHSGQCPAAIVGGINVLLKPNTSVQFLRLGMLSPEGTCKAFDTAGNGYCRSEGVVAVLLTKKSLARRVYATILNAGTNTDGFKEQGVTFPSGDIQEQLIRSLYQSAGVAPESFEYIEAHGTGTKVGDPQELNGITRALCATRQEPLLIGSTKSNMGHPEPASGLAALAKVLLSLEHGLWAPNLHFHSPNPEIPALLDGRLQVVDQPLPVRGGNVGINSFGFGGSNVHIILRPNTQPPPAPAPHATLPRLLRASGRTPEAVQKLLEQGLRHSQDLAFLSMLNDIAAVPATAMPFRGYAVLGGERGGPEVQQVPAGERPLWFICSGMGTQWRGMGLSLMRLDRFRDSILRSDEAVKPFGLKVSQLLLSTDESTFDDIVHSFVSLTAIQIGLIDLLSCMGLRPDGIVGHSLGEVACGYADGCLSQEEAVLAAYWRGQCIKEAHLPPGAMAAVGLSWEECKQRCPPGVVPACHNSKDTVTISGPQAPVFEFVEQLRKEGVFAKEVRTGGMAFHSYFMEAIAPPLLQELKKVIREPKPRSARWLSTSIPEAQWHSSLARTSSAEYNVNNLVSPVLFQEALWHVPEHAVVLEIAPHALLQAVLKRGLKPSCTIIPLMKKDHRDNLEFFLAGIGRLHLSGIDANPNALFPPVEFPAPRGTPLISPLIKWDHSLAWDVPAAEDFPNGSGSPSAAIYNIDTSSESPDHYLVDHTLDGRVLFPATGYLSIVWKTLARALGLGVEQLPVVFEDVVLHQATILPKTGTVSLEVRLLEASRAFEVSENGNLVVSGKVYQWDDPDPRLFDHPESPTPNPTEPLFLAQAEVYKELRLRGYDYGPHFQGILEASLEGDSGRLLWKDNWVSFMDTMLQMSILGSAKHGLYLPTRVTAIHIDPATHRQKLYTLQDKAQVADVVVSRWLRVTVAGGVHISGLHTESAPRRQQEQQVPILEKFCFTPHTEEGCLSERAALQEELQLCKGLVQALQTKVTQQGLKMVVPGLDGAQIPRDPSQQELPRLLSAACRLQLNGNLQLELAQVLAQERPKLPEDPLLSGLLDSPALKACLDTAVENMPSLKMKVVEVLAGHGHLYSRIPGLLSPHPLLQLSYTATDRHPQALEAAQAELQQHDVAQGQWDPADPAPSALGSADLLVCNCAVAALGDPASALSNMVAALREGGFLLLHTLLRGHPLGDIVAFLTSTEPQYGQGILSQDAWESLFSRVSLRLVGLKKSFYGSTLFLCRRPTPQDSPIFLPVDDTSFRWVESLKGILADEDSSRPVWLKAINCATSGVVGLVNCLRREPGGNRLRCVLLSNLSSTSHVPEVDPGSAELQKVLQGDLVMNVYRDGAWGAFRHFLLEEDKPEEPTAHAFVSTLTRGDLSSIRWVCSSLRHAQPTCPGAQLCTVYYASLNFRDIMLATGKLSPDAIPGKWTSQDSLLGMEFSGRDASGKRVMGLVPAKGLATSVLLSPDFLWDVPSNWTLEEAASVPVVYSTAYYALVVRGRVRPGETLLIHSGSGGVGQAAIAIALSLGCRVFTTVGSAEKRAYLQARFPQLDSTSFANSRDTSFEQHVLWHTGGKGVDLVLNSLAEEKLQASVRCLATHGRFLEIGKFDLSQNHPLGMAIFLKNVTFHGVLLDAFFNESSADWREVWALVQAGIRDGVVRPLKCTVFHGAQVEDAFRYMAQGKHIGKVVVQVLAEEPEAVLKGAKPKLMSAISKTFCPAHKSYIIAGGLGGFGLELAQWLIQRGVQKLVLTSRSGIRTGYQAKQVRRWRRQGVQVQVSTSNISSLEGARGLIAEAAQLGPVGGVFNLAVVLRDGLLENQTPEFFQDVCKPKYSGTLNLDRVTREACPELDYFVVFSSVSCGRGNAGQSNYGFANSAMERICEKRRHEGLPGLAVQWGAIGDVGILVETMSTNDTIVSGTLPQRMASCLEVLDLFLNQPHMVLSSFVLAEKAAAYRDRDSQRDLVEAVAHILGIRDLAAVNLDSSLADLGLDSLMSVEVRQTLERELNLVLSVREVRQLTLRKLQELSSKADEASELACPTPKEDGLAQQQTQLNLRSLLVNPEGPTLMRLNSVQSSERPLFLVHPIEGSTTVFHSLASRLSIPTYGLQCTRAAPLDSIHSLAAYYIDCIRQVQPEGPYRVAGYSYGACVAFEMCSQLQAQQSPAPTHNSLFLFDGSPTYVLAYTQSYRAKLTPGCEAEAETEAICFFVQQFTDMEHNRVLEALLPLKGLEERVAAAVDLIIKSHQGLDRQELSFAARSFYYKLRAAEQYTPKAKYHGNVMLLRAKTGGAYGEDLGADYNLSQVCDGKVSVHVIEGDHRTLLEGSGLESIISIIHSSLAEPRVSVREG

As for `CCOCn1c(-c2ccc(Cl)cc2)c(C#N)c(Br)c1C(F)(F)F`, the AC50 in experiment [1] was 2.1 µM (active).
With `OC(Cc1ccccc1Cl)(Cn1[nH]cnc1=S)C1(Cl)CC1` (centres undefined), in [1], the call was inactive.
Regarding `Clc1cccc(Cl)c1Cl`, the molecule was classed as inactive in [2], in [3], in [4], in experiment [5], in experiment [6] and in experiment [7]. Moreover, the molecule was classed as inactive in experiment [8] and in experiment [10]. Also, in [9], the concentration at half-maximal activity (AC50) is 50 µM (active).
`CCC[CH2][Sn]([Cl])([Cl])[CH2]CCC`: the molecule was classed as inactive in experiment [1].
In the case of `CCCCCCCCCCCCN(C)C`, the result in experiment [1] was inactive.
As for `OC(Cc1ccccc1Cl)(Cn1cncn1)C1(Cl)CC1` (centres undefined), the AC50 in experiment [1] was 6.41 µM (active).
For `CC(C)(C)c1cc([N+](=O)[O-])cc(C(C)(C)C)c1O`, the outcome in experiment [1] was inactive.
Regarding `O=C(O)C1(c2ccc3c(c2)OC[C@H](Cc2ccc(-c4ccccc4)cc2)[C@H]3O)CCCC1`, the result in experiment [2], in experiment [4], in experiment [6] and in experiment [10] was inactive. The half-maximal activity concentration (AC50) in [3] was 50 µM (active); in experiment [5], 80.2 µM (active); in experiment [7], 82 µM (active); in experiment [8], 81.8 µM (active); in [9] it was 23.3 µM (active).
In the case of `CC(C)(C)c1ccccc1O`, the molecule was classed as inactive in experiment [1], in [2], in [3], in experiment [4], in experiment [5] and in [6]. Besides, the molecule was called inactive in [7], in [8] and in experiment [10]. For the same molecule, the AC50 in [9] is 50 µM (active).
Regarding `Clc1cccc(Cl)c1`, the molecule was classed as inactive in experiment [2], in experiment [3], in experiment [4], in [5], in experiment [6] and in experiment [7]. In addition, the outcome in experiment [8] and in experiment [10] was inactive. Besides, the AC50 in [9] is 78.1 µM (active).
As to `Oc1c(Cl)cc(Cl)cc1Cl`, the AC50 in [1] is 50 µM (active). The molecule was classed as inactive in [2], in experiment [3], in [4], in experiment [5], in experiment [6] and in experiment [7]. For the same molecule, the call in experiment [8] and in experiment [10] was inactive.
For `CC(C)O.CC(C)O.OCCN(CCO)CCO.OCCN(CCO)CCO.[Ti]`, the call in experiment [2], in experiment [3], in experiment [4], in experiment [5], in experiment [6] and in experiment [7] was inactive. The call in experiment [8], in experiment [9] and in experiment [10] was inactive.
Take `CCOP(=O)(OCC)OC(=CCl)c1ccc(Cl)cc1Cl`: the half-maximal activity concentration (AC50) in experiment [1] was 5.17 µM (active).
As to `O=C(N[C@H]1CN2CCC1CC2)c1ccc2c(c1)OCCO2`, the outcome in [2], in experiment [3], in [4], in experiment [5], in experiment [6] and in experiment [7] was inactive. The call in experiment [8], in experiment [9] and in experiment [10] was inactive.
With `CCCSP(=S)(OCC)Oc1ccc(SC)cc1` (centres undefined), the AC50 in experiment [1] was 6.35 µM (active).
Still for that read-out and setting: then `O=S1OC[C@@H]2[C@H](CO1)[C@]1(Cl)C(Cl)=C(Cl)[C@@]2(Cl)C1(Cl)Cl` (some centres undefined), with 8.22 µM (active).
`Cc1cc(C(C)(C)c2ccc(O)c(C)c2)ccc1O`: the call in experiment [1] was inactive.
As to `OCCN(CCO)CCO`, the molecule was called inactive in experiment [2], in experiment [3], in experiment [4], in experiment [5], in experiment [6] and in experiment [7]. In addition, the call in [8] and in [10] was inactive. Also, the half-maximal activity concentration (AC50) in experiment [9] was 73.2 µM (active).
Consider `CCOP(=S)(OCC)O/N=C(\C#N)c1ccccc1`, for which the AC50 in experiment [1] was 50 µM (active).
